The text below walks through data of the supplement of paper PMC10498489.

Out of some 2,300 compounds screened, about 330 (14%) showed activity. These entries were drawn from the full list. A number with no mark means an inactive call.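 Rule for the calls: active = median modified Z-score above 1.96; inactive = 1.96 or below.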

For this experiment, the system named is HepG2 Srxn1-GFP reporter cells (+30 nM CDDO-Me). Description: Srxn1-GFP intensity median modified Z-score relative to plate median; higher = stronger NRF2 / oxidative stress reporter activation, active = hit call of the paper. Conditions: 10 µM; exposure time: 24h. The method, boiled down:
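The modified Z-score of GFP intensity was computed per plate, and the median over replicates is reported. HepG2 Srxn1-GFP BAC reporter cells in three replicate plates were treated for 24 h with compound at 10 μM plus an NRF2 activator at 30 nM (≤0.1% DMSO). Per-cell cytoplasmic GFP came from confocal images, excluding those with under 100 cells, and scaling used 1.4826 × median absolute deviation.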
For the molecule `O=c1[nH]c(=O)n([C@H]2C[C@H](O)C(CO)O2)cc1I` (stereo partly drawn) [euspeclibcmpd2208], the “Srxn1-GFP intensity median modified Z-score” value is 0.

Take `CC1(C)CC[C@]2(C(=O)O)CC[C@]3(C)C(=CCC4[C@@]5(C)CC[C@H](O)[C@@](C)(CO)C5CC[C@]43C)C2C1` (stereo partly drawn) [euspeclibcmpd1554]: the “Srxn1-GFP intensity median modified Z-score” value is -0.176.

Turning to `CC(C)(C)CC(=O)OCC(=O)[C@@]1(O)CCC2C3CC=C4CC(=O)C=C[C@]4(C)C3[C@@H](O)C[C@@]21C` (stereo partly drawn) [euspeclibcmpd2328], the “Srxn1-GFP intensity median modified Z-score” value was -0.406.

On to `CCC(C)n1ncn(-c2ccc(N3CCN(c4ccc(OC[C@H]5CO[C@](Cn6cncn6)(c6ccc(Cl)cc6Cl)O5)cc4)CC3)cc2)c1=O` (stereo partly drawn) [euspeclibcmpd951], for which the “Srxn1-GFP intensity median modified Z-score” value was 2.71 (active).

As to `CCCc1nc(=N)c(C[n+]2ccccc2C)c[nH]1` [euspeclibcmpd493], the “Srxn1-GFP intensity median modified Z-score” value was -0.6.

As to `CC(=O)OC1CCC2(C)C(=CC=C3C2CCC2(C)C3CCC2C(C)/C=C/C(C)C(C)C)C1(C)C` (stereo not drawn) [euspeclibcmpd1343], the “Srxn1-GFP intensity median modified Z-score” value was 1.93.

Turning to `CCCc1cc(C(N)=S)ccn1` [euspeclibcmpd1165], the “Srxn1-GFP intensity median modified Z-score” value is -0.267.

Regarding `CC(=O)CC(c1ccccc1)c1c(O)c2ccccc2oc1=O` (stereo not drawn) [euspeclibcmpd321], the “Srxn1-GFP intensity median modified Z-score” value was 5.96 (active).

Turning to `Cc1cc(C)c2c(=O)c3c(oc2c1)C(=O)N(Cc1ccc(F)cc1)C3c1cccc(O)c1` (stereo not drawn), the “Srxn1-GFP intensity median modified Z-score” value is 1.43.

On to `CC(=O)NC(CCC(N)=O)C(=O)O` (stereo not drawn) [euspeclibcmpd1028], for which the “Srxn1-GFP intensity median modified Z-score” value is -0.425.

As for `NC(COP(=O)(O)O)C(=O)O` (stereo not drawn) [euspeclibcmpd1153], the “Srxn1-GFP intensity median modified Z-score” value is -0.195.

Consider `CN1CCN(CCCN2c3ccccc3Sc3ccc(Cl)cc32)CC1` [euspeclibcmpd249], for which the “Srxn1-GFP intensity median modified Z-score” value is 3.78 (active).

Regarding `CCC1OC(=O)C(C)C(=O)C(C)[C@@H](OC2O[C@H](C)C[C@H](N(C)C)[C@H]2O)[C@](C)(OC)CC(C)C(=O)C(C)[C@@H]2N(CCCCn3cnc(-c4cccnc4)c3)C(=O)O[C@]12C` (stereo partly drawn) [euspeclibcmpd733], the “Srxn1-GFP intensity median modified Z-score” value was -0.17.

As for `CNC(CC(=O)O)C(=O)O` (stereo not drawn) [euspeclibcmpd1746], the “Srxn1-GFP intensity median modified Z-score” value is -0.42.

Turning to `Nc1ccc(S(=O)(=O)N=c2cnc3ccccc3[nH]2)cc1` [euspeclibcmpd2157], the “Srxn1-GFP intensity median modified Z-score” value is 0.000648.

Turning to `O=C1/C(=C/c2cccs2)CSC/C1=C/c1cccs1`, the “Srxn1-GFP intensity median modified Z-score” value is 13.2 (active).

For `N=C(N)N=c1[nH]c(CSCCC(=N)NS(N)(=O)=O)cs1` [euspeclibcmpd364], the “Srxn1-GFP intensity median modified Z-score” value was 0.317.

As to `CCOC(=O)C(CCc1ccccc1)NC(C)C(=O)N1Cc2ccccc2CC1C(=O)O` (stereo not drawn) [euspeclibcmpd521], the “Srxn1-GFP intensity median modified Z-score” value is 0.162.

Consider `CC(C)(CO)C(=O)C(O)NCCC(=O)O` (stereo not drawn) [euspeclibcmpd2436], for which the “Srxn1-GFP intensity median modified Z-score” value is 0.216.

As to `COc1cc(C=CC(=O)O)cc(OC)c1O` [euspeclibcmpd1663], the “Srxn1-GFP intensity median modified Z-score” value was -0.0893.

In the case of `Nc1ccc2cc3ccc(N)cc3nc2c1` [euspeclibcmpd1172], the “Srxn1-GFP intensity median modified Z-score” value is 35.6 (active).

In the case of `Cn1cc(O)[nH]c1=N` [euspeclibcmpd1004], the “Srxn1-GFP intensity median modified Z-score” value was -0.153.

On to `CCCCC(CC)CN=C(N)N=C(N)NCCCCCCN=C(N)N=C(N)NCC(CC)CCCC` (stereo not drawn) [euspeclibcmpd2037], for which the “Srxn1-GFP intensity median modified Z-score” value was 0.191.

As for `CC1=C(CC(=O)O)c2cc(F)ccc2C1=Cc1ccc([S+](C)[O-])cc1` (stereo not drawn) [euspeclibcmpd284], the “Srxn1-GFP intensity median modified Z-score” value was -0.29.

For the molecule `CN1CCc2c(c3ccccc3n2Cc2ccccc2)C1` [euspeclibcmpd1060], the “Srxn1-GFP intensity median modified Z-score” value was -0.511.

In the case of `Cc1c(S(=O)(=O)O)oc2c1C(=O)C(=O)c1c-2ccc2c1CCCC2(C)C` [euspeclibcmpd2216], the “Srxn1-GFP intensity median modified Z-score” value is 0.

On to `C[C@H](CCC(=O)O)[C@H]1CCC2C3C(CC[C@@]21C)[C@@]1(C)CC[C@@H](O)C[C@H]1C[C@@H]3O` (stereo partly drawn) [euspeclibcmpd2109], for which the “Srxn1-GFP intensity median modified Z-score” value is -0.352.

Turning to `CCOC(=O)C(CCc1ccccc1)NC(C)C(=O)N1C(C(=O)O)CC2CCCCC21` (stereo not drawn) [euspeclibcmpd732], the “Srxn1-GFP intensity median modified Z-score” value was 9.5 (active).

On to `CCCNCCCCCC[N+](C)(C)C` [euspeclibcmpd616], for which the “Srxn1-GFP intensity median modified Z-score” value is 1.43.

Regarding `O=c1[nH]c(O)cn1/N=C/c1ccc([N+](=O)[O-])o1` [euspeclibcmpd209], the “Srxn1-GFP intensity median modified Z-score” value was 0.292.

Regarding `COC(=O)NN=Cc1c[n+]([O-])c2ccccc2[n+]1[O-]` [euspeclibcmpd737], the “Srxn1-GFP intensity median modified Z-score” value was 0.066.

Turning to `O=C(O)c1cc(O)c(O)c(O)c1` [euspeclibcmpd1010], the “Srxn1-GFP intensity median modified Z-score” value was -0.0488.

In the case of `CCN(CCCc1ccccc1)CCCc1ccccc1` [euspeclibcmpd16], the “Srxn1-GFP intensity median modified Z-score” value was 0.166.

For `N=c1[nH]cnc2c1ncn2[C@@H]1O[C@H](COP(=O)(O)OP(=O)(O)OC[C@H]2O[C@@H]([n+]3cccc(C(N)=O)c3)[C@H](O)[C@@H]2O)[C@@H](O)[C@H]1O` [euspeclibcmpd202], the “Srxn1-GFP intensity median modified Z-score” value was -0.305.

For the molecule `CC(=O)O[C@H]1CC[C@@]2(C)C(CC[C@]3(C)C2CC=C2C4CC(C)(C)CC[C@]4(C)CC[C@]23C)C1(C)C` (stereo partly drawn) [euspeclibcmpd1641], the “Srxn1-GFP intensity median modified Z-score” value was -0.192.

Turning to `CC(=O)O[C@]1(C)CC[C@@]23CC1C(C)(C)[C@@H]2CC[C@H]3C` [euspeclibcmpd1510], the “Srxn1-GFP intensity median modified Z-score” value is 3.58 (active).

On to `CC12CCC3c4ccc(O)cc4CC(CCCCCCCCC[S+]([O-])CCCC(F)(F)C(F)(F)F)C3C1CCC2O` (stereo not drawn) [euspeclibcmpd1981], for which the “Srxn1-GFP intensity median modified Z-score” value is -0.582.

In the case of `CC(=O)O[C@H]1CC[C@@]2(C)C(=CCC3C2CC[C@@]2(C)C3CC[C@@H]2C(C)CCCC(C)C)C1` (stereo partly drawn) [euspeclibcmpd2217], the “Srxn1-GFP intensity median modified Z-score” value is -0.115.

For the molecule `Cc1cc(O)c2c(O)c3c(O)cccc3cc2c1` [euspeclibcmpd2068], the “Srxn1-GFP intensity median modified Z-score” value was 2.58 (active).

On to `CCCCCC(=O)Cc1cc(O)cc(O)c1C(=O)Oc1cc(CC(=O)CCCCC)c(C(=O)O)c(OC)c1` [euspeclibcmpd1619], for which the “Srxn1-GFP intensity median modified Z-score” value is -0.366.

As to `COc1ccc2c(c1)OCC(Cc1ccc(OC)c(O)c1)C2=O` (stereo not drawn) [euspeclibcmpd1628], the “Srxn1-GFP intensity median modified Z-score” value is 21.4 (active).

On to `O=C(O)CCC(=O)OC[C@@H](NC(=O)C(Cl)Cl)[C@H](O)c1ccc([N+](=O)[O-])cc1` [euspeclibcmpd2230], for which the “Srxn1-GFP intensity median modified Z-score” value was -0.0902.

With `c1ccc(-c2ccc(C(c3ccccc3)n3ccnc3)cc2)cc1` (stereo not drawn) [euspeclibcmpd741], the “Srxn1-GFP intensity median modified Z-score” value was 3.36 (active).
